Rows were chosen to be rich in hits. Some 1.3% of all compounds tested hit in one or more screens of this group.
LYPLA2 counter = blocks human lysophospholipase 2, a PME1 counter-screen; inhibition, % at 5.9 µM; recombinant LYPLA2, FP-Rh probe fluorescence polarization; AID 2177; 0.38% of 320,000 active;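 active = inhibition above the screen-wide mean plus 3 SD, limit set per campaign, cut at about 26% in these data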;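 also: 0% = LYPLA2 with DMSO and 100% = wells lacking LYPLA2 enzyme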
Target sequence (O95372 whole entry, looked up): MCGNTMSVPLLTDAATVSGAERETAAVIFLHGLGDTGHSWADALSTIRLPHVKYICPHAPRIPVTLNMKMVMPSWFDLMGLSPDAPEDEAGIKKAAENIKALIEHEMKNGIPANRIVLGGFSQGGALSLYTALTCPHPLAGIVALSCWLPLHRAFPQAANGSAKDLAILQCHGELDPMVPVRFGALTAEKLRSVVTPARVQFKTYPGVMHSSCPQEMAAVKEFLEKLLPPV
PREPL inhibitor = inhibitors of human prolyl oligopeptidase-like enzyme PREPL; Q4J6C6; 0.68% of 320,000 active; AID 2751; recombinant PREPL, fluorescence polarization activity-based probe; inhibition, % at 5.96 µM;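 also: 0% = enzyme with DMSO and 100% = wells lacking enzyme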
PME-1 inh = PME-1 (human) inhibition; recombinant PME-1, FP-Rh probe fluorescence polarization; inhibition, % at 5.9 µM; 0.53% of 320,000 active;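 active = inhibition above the campaign mean of all compounds plus 3 SD, cut at about 26% in these data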;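 also: competitive labeling of PME-1 active site by serine hydrolase directed probe; 0% = PME-1 with DMSO and 100% = wells lacking PME-1 enzyme; inhibitors block probe labeling so polarization falls and inhibition rises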
Target sequence (Q9Y570 whole entry, looked up): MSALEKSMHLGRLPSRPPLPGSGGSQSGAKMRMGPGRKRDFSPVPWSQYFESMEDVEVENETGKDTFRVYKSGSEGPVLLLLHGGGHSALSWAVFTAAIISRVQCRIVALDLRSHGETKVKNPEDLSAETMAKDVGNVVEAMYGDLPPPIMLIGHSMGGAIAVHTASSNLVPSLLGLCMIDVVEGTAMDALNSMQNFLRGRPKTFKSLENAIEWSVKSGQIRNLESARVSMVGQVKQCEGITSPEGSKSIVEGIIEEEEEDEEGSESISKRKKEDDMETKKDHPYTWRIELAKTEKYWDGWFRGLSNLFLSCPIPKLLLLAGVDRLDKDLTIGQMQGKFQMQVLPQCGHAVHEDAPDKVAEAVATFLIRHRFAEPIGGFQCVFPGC
LYPLA1 inh = blocks human lysophospholipase 1, a PME1 counter-screen | O75608 | recombinant LYPLA1, FP-Rh probe fluorescence polarization | inhibition, % at 5.9 µM | 0.16% of 320,000 active | AID 2174;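 active = inhibition above the mean of all tested compounds plus 3 SD, set per campaign, cut at about 14% in these data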;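 also: inhibitors block serine hydrolase probe labeling of LYPLA1 so polarization falls; 0% = enzyme with DMSO and 100% = wells lacking LYPLA1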
Fam108B inh = blocks mouse Fam108B hydrolase in RBBP9 counter-screen | recombinant Fam108B, FP-Rh probe fluorescence polarization | inhibition, % at 9.51 µM | 0.33% of 300,000 active | AID 1947;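 active = inhibition above the screen mean inhibition plus 3 SD, computed separately per campaign, cut at about 18% in these data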;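 also: inhibitors lower polarization as less probe binds the enzyme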
PREPL inh cf = confirmation of human PREPL enzyme inhibitors | shares compounds with PREPL inhibitor | recombinant PREPL, fluorescence polarization activity probe | inhibition, % at 5.96 µM | 67% of 2,000 active | AID 2803;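 also: 0% = protein with DMSO and 100% = wells lacking protein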
* marks the source's active call; other numbers are inactive results. Rule as the data show it, unless noted: active = inhibition above about 43%; inactive = the rest.

How did CCc1ccccc1NC(=O)CN1CCN(C(=O)c2cccc(-n3cnnn3)c2)CC1 do in these assays?
LYPLA2 counter: -1.9; PREPL inhibitor: 64.7*; PME-1 inh: -1.8; LYPLA1 inh: -2.2; PREPL inh cf: 6.5

Results for C/C(=N\NC(=O)c1cccc(N/N=C(\C)c2ccncc2)c1)c1ccncc1 ?
LYPLA2 counter: 3.1; PREPL inhibitor: 51.9*; PME-1 inh: -0.9; LYPLA1 inh: 1.3; Fam108B inh: 1.6; PREPL inh cf: 14.9

What do the screens show for `Cc1ccc(NC2=CC(=O)C(=O)c3ccccc32)c(C)c1`?
LYPLA2 counter: 5.6; PREPL inhibitor: 47.0*; PME-1 inh: 12.9; LYPLA1 inh: 2.4; PREPL inh cf: 38.4

What do the screens show for `Cc1nnc(Cn2cnc3c2c(=O)n(C)c(=O)n3C)o1`?
LYPLA2 counter: -1.1; PREPL inhibitor: 6.2; PME-1 inh: 1.1; LYPLA1 inh: 0.9; Fam108B inh: 1.8

What do the screens show for `O=C(O)C1CCCCC1C(=O)NCCc1ccc(F)cc1` (configuration not stated)?
LYPLA2 counter: 0.7; PREPL inhibitor: 19.1; PME-1 inh: -7.1; LYPLA1 inh: 2.2; Fam108B inh: -3.0

Results for COc1ccc2cc1Oc1ccc(cc1)C[C@H]1c3cc(c(OC)cc3CCN1C)Oc1c(OC)c(OC)cc3c1[C@@H](C2)N(C)CC3 ?
LYPLA2 counter: -3.8; PREPL inhibitor: 51.5*; PME-1 inh: 5.0; LYPLA1 inh: -1.7; PREPL inh cf: 48.0*

What do the screens show for `O=C(C1=C[C@@H](c2ccc3c(c2)OCO3)C[C@@H](OCCCCO)O1)N1CCN(Cc2ccc3c(c2)OCO3)CC1`?
LYPLA2 counter: 8.2; PREPL inhibitor: 49.7*; PME-1 inh: 2.6; LYPLA1 inh: 0.8; Fam108B inh: 5.0; PREPL inh cf: 48.9*

Results for O=C(C1=C[C@H](c2ccc3c(c2)OCO3)C[C@H](OCCCCO)O1)N1CCN(Cc2ccccc2)CC1 ?
LYPLA2 counter: -3.8; PREPL inhibitor: 27.0; PME-1 inh: 4.5; LYPLA1 inh: -1.6; Fam108B inh: -3.2

Results for Cc1onc(-c2c(Cl)cccc2Cl)c1C(=O)Nc1nc(C(C)(C)C)cs1 ?
LYPLA2 counter: -7.8; PREPL inhibitor: 8.6; PME-1 inh: -4.5; LYPLA1 inh: -4.2; Fam108B inh: -5.9

What do the screens show for `CCCCOc1cccc(C(=O)NC(=S)Nc2ccc(Cl)c(C(=O)O)c2)c1`?
LYPLA2 counter: 7.5; PREPL inhibitor: -8.1; PME-1 inh: -3.9; LYPLA1 inh: 2.1; Fam108B inh: 0.6

What do the screens show for `COC(=O)c1cc(C(=O)N2CCc3ccccc32)cc([N+](=O)[O-])c1`?
LYPLA2 counter: 2.0; PREPL inhibitor: 14.9; PME-1 inh: -2.1; LYPLA1 inh: 3.0; Fam108B inh: 3.9

Results for COc1ccc(CNc2nc3ccccc3n2C)c(OC)c1 ?
LYPLA2 counter: 2.3; PREPL inhibitor: 14.8; PME-1 inh: 10.3; LYPLA1 inh: -3.2; Fam108B inh: 8.9

How did Cc1ccc(/C=C/C(=O)Nc2ccc(N(C)C)cc2)o1 do in these assays?
LYPLA2 counter: -3.3; PREPL inhibitor: 47.8*; PME-1 inh: 0.2; LYPLA1 inh: -1.4; Fam108B inh: -0.5; PREPL inh cf: 42.4

Results for CC(=O)N1CCN(c2ccc(NCc3ccc(C)s3)cc2)CC1 ?
LYPLA2 counter: 5.0; PREPL inhibitor: 54.4*; PME-1 inh: -1.6; LYPLA1 inh: -2.3; Fam108B inh: 0.7; PREPL inh cf: 34.0

Results for CN(CC(=O)Nc1ccc(F)c(F)c1F)C(=O)c1nn(Cc2ccccc2)c(=O)c2ccccc12 ?
PREPL inhibitor: -8.9

What do the screens show for `CN(C)c1ccc(NC(=O)c2ccc(Cn3cc([N+](=O)[O-])cn3)cc2)cc1`?
LYPLA2 counter: 17.0; PREPL inhibitor: 48.1*; PME-1 inh: -1.7; LYPLA1 inh: 1.3; Fam108B inh: 1.6; PREPL inh cf: 57.4*

How did CC(=O)Nc1ccc2[nH]c3ccccc3c2c1 do in these assays?
LYPLA2 counter: 6.0; PREPL inhibitor: 5.6; PME-1 inh: -0.6; LYPLA1 inh: -3.8; Fam108B inh: 2.6

Results for NC1=NC(c2ccccc2C(F)(F)F)N(c2ccc(F)c(Cl)c2)C(N)=N1 (configuration not stated) ?
LYPLA2 counter: 1.1; PREPL inhibitor: 22.4; PME-1 inh: -3.7; LYPLA1 inh: -0.8; Fam108B inh: 4.9

Results for Cn1cccc1Cc1nnc(SCC(=O)N2CCN(c3ccccc3)CC2)n1-c1ccc(F)cc1 ?
LYPLA2 counter: 0.3; PREPL inhibitor: 49.4*; PME-1 inh: -0.8; LYPLA1 inh: -3.0; Fam108B inh: 2.8; PREPL inh cf: 36.6

What do the screens show for `COc1ccc(/C=N/NC(C)(C)C)c(OC)c1`?
LYPLA2 counter: 4.0; PREPL inhibitor: -3.0; PME-1 inh: -4.4; LYPLA1 inh: 0.4; Fam108B inh: -2.4

What do the screens show for `O=C1c2c(O)cc(O)cc2O[C@H](c2ccc(O)cc2)[C@H]1O`?
LYPLA2 counter: 19.8; PREPL inhibitor: 2.2; PME-1 inh: -1.2; LYPLA1 inh: 0.4; Fam108B inh: -1.4

How did O=C(Nc1cccc(S(=O)(=O)C(F)F)c1)c1ccc(S(=O)(=O)N2CCOCC2)cc1 do in these assays?
LYPLA2 counter: -5.8; PREPL inhibitor: 1.9; PME-1 inh: -1.2; LYPLA1 inh: -4.9; Fam108B inh: 0.1

Results for COc1ccc(C(=O)Nc2ccnn2C2CCN(Cc3ccccn3)CC2)cc1 ?
LYPLA2 counter: -1.0; PREPL inhibitor: 1.3; PME-1 inh: -0.1; LYPLA1 inh: -5.2; Fam108B inh: 0.3

What do the screens show for `Cc1ccc(NC2=C/C(=N/S(=O)(=O)c3cccs3)c3ccccc3C2=O)cc1C`?
LYPLA2 counter: -0.1; PREPL inhibitor: 2.0; PME-1 inh: 4.5; LYPLA1 inh: -1.6; Fam108B inh: 5.3

What do the screens show for `CC(=O)N1CCN(c2ccc(NCc3ccc(Br)o3)cc2)CC1`?
LYPLA2 counter: -4.9; PREPL inhibitor: 44.2*; PME-1 inh: 3.6; LYPLA1 inh: 2.3; PREPL inh cf: 45.2*

How did Cc1ccc(-n2[nH]c(C)c(C=Nc3ccc4[nH]c(=O)[nH]c4c3)c2=O)cc1C do in these assays?
LYPLA2 counter: -9.5; PREPL inhibitor: 57.3*; PME-1 inh: 17.6; LYPLA1 inh: -6.0; Fam108B inh: 13.3; PREPL inh cf: 37.0

What do the screens show for `NS(=O)(=O)c1ccc(NC(=O)COC(=O)COc2ccccc2)cc1`?
LYPLA2 counter: 3.9; PREPL inhibitor: 8.2; PME-1 inh: -2.4; LYPLA1 inh: -3.2; Fam108B inh: 3.8

Results for COc1cccc2cc(C(=O)C3=C(O)C(=O)N(CCN4CCOCC4)C3c3ccc(C(C)(C)C)cc3)oc12 (configuration not stated) ?
LYPLA2 counter: -5.0; PREPL inhibitor: 52.9*; PME-1 inh: -12.4; LYPLA1 inh: -5.5; Fam108B inh: -3.3; PREPL inh cf: 56.4*

High-throughput results as filed in PubChem BioAssay.
